{"source": "ChEMBL document CHEMBL1156829", "note": "The full ranking holds about 5,400 compounds; the median of “IFI” is about 2, and the highest 2% start at about 22. The sample holds the highest values, similar compounds and a random draw of the others, so the mix is not that of the screen."}
{"test": "NOVARTIS: Inhibition Frequency Index (IFI) - the number of HTS assays where a compound showed > 50% inhibition/induction, expressed as a percentage of the number of assays in which the compound was tested.", "assay_type": "functional", "units": {"IFI": "%"}}
{"smiles": "COc1ccc(/C=C(/C#N)C(=O)Nc2cccc3ccccc23)cc1", "IFI": 0}
{"smiles": "CC[C@H](C)C[C@H]1CC[C@](O)([C@](C)(O)C(=O)N[C@@H]2C(=O)N3NCCC[C@@H]3C(=O)N(O)[C@@H](C)C(=O)NCC(=O)N3NCCC[C@H]3C(=O)N(O)[C@H](C)C(=O)O[C@H]2C(C)C)O[C@@H]1C", "IFI": 34.4}
{"smiles": "COCCN1C(=O)c2[nH]nc(-c3ccccc3O)c2C1c1ccc(SC)cc1", "note": "(centres undefined)", "IFI": 0}
{"smiles": "CN1/C(=C\\C=C\\C2=[N+](C)c3ccc4ccccc4c3C2(C)C)C(C)(C)c2ccccc21", "IFI": 23.1}
{"smiles": "CC[n+]1c(C=C2C=CN(c3ccc(Cl)cc3)C=C2)ccc2ccccc21", "IFI": 15.4}
{"smiles": "COc1ccc(S(=O)(=O)N(C)CCCNc2ccnc3cc(Cl)ccc23)cc1", "IFI": 10.2}
{"smiles": "O=C(C1=C(O)C(=O)N(CCCn2ccnc2)C1c1ccccc1[N+](=O)[O-])c1ccccc1", "note": "(centres undefined)", "IFI": 0}
{"smiles": "CCN(CC)c1ccc(/C=C(/C#N)c2nc3ccccc3[nH]2)o1", "IFI": 7.69}
{"smiles": "Cc1ccn(CC(=O)N2CCOc3c(cc(-c4csc5ccccc45)cc3OCCc3ccccn3)C2)n1", "IFI": 4}
{"smiles": "CCN1/C(=C/c2[se]c3ccccc3[n+]2CC)C=Cc2cc(OC)ccc21", "IFI": 19.6}
{"smiles": "COC(=O)c1sc2nc(CN3CCC(C)CC3)ccc2c1NC(=O)c1ccc(C)s1", "IFI": 1.74}
{"smiles": "CN(C)c1oc(-c2ccc(Cl)cc2Cl)nc1[P+](c1ccccc1)(c1ccccc1)c1ccccc1", "IFI": 20.4}
{"smiles": "c1ccc(CSc2nc3ccncc3[nH]2)cc1", "IFI": 0}
{"smiles": "O=C(Nc1cc(C(F)(F)F)cc(C(F)(F)F)c1)Nc1ccc2nnsc2c1", "IFI": 12.8}
{"smiles": "CCN1/C(=C/c2ccc3ccccc3[n+]2CC)C=Cc2ccccc21", "IFI": 22.7}
{"smiles": "CCN1/C(=C/c2ccc3ccccc3[n+]2CC)Sc2sc3ccccc3c21", "IFI": 18.3}
{"smiles": "COc1ccc(S(=O)(=O)N=C2C=C(Nc3ccc(O)cc3)C(=O)c3ccccc32)cc1", "IFI": 23.1}
{"smiles": "Cc1occc1C(=O)NN=C/C(Cl)=C/c1ccccc1", "IFI": 7.69}
{"smiles": "Cc1ccnc(Nc2nc(-c3ccccn3)cs2)c1", "IFI": 24.6}
{"smiles": "CN(C)c1ccc(/C=C/C(=O)NC(=O)c2ccccc2O)cc1", "IFI": 10.6}
{"smiles": "CCOC(=O)c1cnc2cc(OCC(C)C)c(OCC(C)C)cc2c1O", "IFI": 0.649}
{"smiles": "COc1ccc(C2Nc3ccc4ccccc4c3C3=C2C(=O)CC(C)(C)C3)cc1Br", "note": "(centres undefined)", "IFI": 0}
{"smiles": "Cc1oc2c(c1C(=O)NCCCn1ccnc1)C(=O)c1ccccc1C2=O", "IFI": 24.3}
{"smiles": "NCCC(=O)N1CC(c2ccccc2)c2ccccc2C1CN1CCCCC1", "note": "(centres undefined)", "IFI": 4.22}
{"smiles": "Cc1ccc(Nc2nc(-c3ccccn3)cs2)cc1", "IFI": 3.62}
{"smiles": "Cc1ccc(CSCc2ccc(C(=O)NC3CC3)o2)cc1", "IFI": 0}
{"smiles": "O=C(Nc1ccc2oc(-c3cccc4ccccc34)nc2c1)c1ccc([N+](=O)[O-])o1", "IFI": 7.14}
{"smiles": "CC(=O)Nc1c(NCc2ccccc2)c2ccccc2sc1=O", "IFI": 2.17}
{"smiles": "COc1ccc(C(=O)C[N+]2=C(C)c3ccc(C)n3CC2)cc1", "IFI": 0}
{"smiles": "COc1ccc(OC)c(C2CC(=O)C3=C(C2)NC(=O)CC3c2ccc([N+](=O)[O-])cc2)c1", "note": "(centres undefined)", "IFI": 0}
{"smiles": "CS[C@H]1SC[C@H]2C(=O)N(C)[C@@H](C(C)C)C(=O)OC[C@@H](NC(=O)c3cnc4ccccc4n3)C(=O)N[C@@H](C)C(=O)N(C)[C@@H]1C(=O)N(C)[C@@H](C(C)C)C(=O)OC[C@@H](NC(=O)c1cnc3ccccc3n1)C(=O)N[C@@H](C)C(=O)N2C", "IFI": 34.6}
{"smiles": "Cc1ccc(S(=O)(=O)c2c(COC(=O)c3cccc(C)c3)c(-c3ccccc3)nn2C)cc1", "IFI": 3.9}
{"smiles": "CCn1c(/C=C/N(C)c2ccccc2)[n+](CC)c2cc(Cl)ccc21", "IFI": 6.25}
{"smiles": "CC[n+]1c(/C=C/N(C)c2ccccc2)sc(-c2ccccc2)c1-c1ccccc1", "IFI": 14.3}
{"smiles": "O=S(=O)(c1ccccc1)N1CCN(CC2CNCCO2)CC1", "note": "(centres undefined)", "IFI": 1.41}
{"smiles": "O=S(=O)(NC1CCCC1)c1cccc2nonc12", "IFI": 0}
{"smiles": "COc1cccc(N2C(=O)/C(=C/c3cccnc3)SC2=S)c1", "IFI": 0}
{"smiles": "COc1cc(/C=C2\\CC/C(=C\\c3cc(OC)c(OC)c(OC)c3)C2=O)cc(OC)c1OC", "IFI": 2.7}
{"smiles": "CCN1CCN(c2c(C(=O)c3ccccc3)cnc3cc(OC)c(OC)cc23)CC1", "IFI": 2.22}
{"smiles": "O=c1c2ccccc2[nH]c2ccc(F)cc12", "IFI": 0}
{"smiles": "CC(=O)Nc1ccc(-c2nc(-c3ccc(Oc4ccc(-c5[nH]c(-c6ccc(NC(C)=O)cc6)nc5-c5ccccc5)cc4)cc3)c(-c3ccccc3)[nH]2)cc1", "IFI": 1.54}
{"smiles": "COc1ccc([N+](=O)[O-])cc1NC(=O)C(C)Nc1ccc(N(C)C)cc1", "note": "(centres undefined)", "IFI": 6.25}
{"smiles": "CC[n+]1c(/C=C2\\Sc3cc(C)ccc3N2CCO)ccc2ccccc21", "IFI": 15.4}
{"smiles": "CCCCCCC1CCC(O)(C(C)(O)C(=O)NC2C(=O)N3NCCCC3C(=O)N(O)C(COC)C(=O)NCC(=O)N3NCCCC3C(=O)N(O)C(C)C(=O)OC2C)OC1C", "note": "(centres undefined)", "IFI": 39.3}
{"smiles": "CC[n+]1c(/C=C2\\Sc3ccc(OC)cc3N2C)ccc2cc(C)ccc21", "IFI": 14.3}
{"smiles": "COc1ccc(-c2cc(C3CCN(c4nc(N)c5cc(OC)c(OC)cc5n4)CC3)n[nH]2)cc1OC", "IFI": 7.41}
{"smiles": "CCC1=[N+](C)c2cccc3cccc(c23)N1C", "IFI": 3.12}
{"smiles": "COc1cc(NC(C)CCCN(Cc2ccc(OC)c(OC)c2)C(=O)CC(C)CC(C)(C)C)c2ncccc2c1", "note": "(centres undefined)", "IFI": 3.64}
{"smiles": "N#Cc1ccc(NC(=O)c2cc(Cl)ccc2O)cc1", "IFI": 24.7}
